# This is a sample that favours compounds with a hit; in the whole collection about 8% have one here.
# MCF10A rereplic = induces DNA re-replication in MCF 10a normal breast cells | MCF 10A DNA re-replication, Hoechst nuclear intensity, 48 h | Potency, µM (highest dose often 46.1 µM), for inactives: at the top dose activity, positive = re-replication, actives largely listed as activators | 350,000 tested, 2.9% active | AID 624296; note: % of control where 0% means no effect; nearly all actives have a fitted effect of over 50% in size
# KB-3-1 tox = KB-3-1 parental cell cytotoxicity; 400,000 tested, 1.4% active; KB-3-1 viability, CellTiter-Glo ATP luminescence, 72 h; Potency, µM (series often up to 46.1 µM), actives largely listed as cytotoxic; note: % is set by controls: 0 for no effect and ±100 for the full control effect; nearly all actives have a fitted effect of over 60% in size
#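 Cells are dispensed, compounds pinned in, plates held at 37 °C for 72 h, then CellTiter-Glo is added and luminescence read after 10 minutes. Cell line: parental KB-3-1 in phenol-red-free DMEM, 10% FBS.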
# SW480 rereplic = DNA re-replication induction in SW480 cells; SW480 DNA re-replication, Hoechst DNA content imaging, 48 h; Potency, µM (top dose mostly 46.1 µM), inactives show top-dose re-replication activation, actives largely listed as activators; 340,000 tested, 1.8% active; note: % of control where 0% means no effect; nearly all actives have a fitted effect of over 55% in size
#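 Image-based read-out: total Hoechst fluorescence of nuclei (405 nm excitation, 500-530 nm emission), with hits raising the fraction of high-intensity nuclei. SW480 colon cells incubated 48 hr with compounds at 37 C.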
# KB-V1 cytotox = kills drug-selected multidrug resistant KB-V1 cells. KB-V1 MDR cells viability, CellTiter-Glo, 72 h. Potency, µM (highest dose often 46.1 µM), hits mostly cytotoxic. 400,000 tested, 3.4% active. AID 1347076; note: % is set by controls: 0 for no effect and ±100 for the full control effect; nearly all actives have a fitted effect of over 60% in size
#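 Potencies derive from concentration-effect curves fitted to normalized luminescence (CellTiter-Glo) of KB-V1 cells treated for 72 h at 37 degrees C in phenol-red-free DMEM containing 10% FBS.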
# HT1080-NT tox = kills 2HG-producing HT-1080-NT fibrosarcoma cells; HT-1080-NT fibrosarcoma viability, CellTiter-Glo ATP luminescence, 48 h; AID 686970; 360,000 tested, 1.6% active; Potency, µM (top dose mostly 46.1 µM), without a hit: top-dose activity, negative = less viability, most hits filed as cytotoxic;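 note: NT is the 2HG producing partner of a matched IDH1 knockdown line; 0% = DMSO-treated cells and -100% = media-only wells without cells; nearly all actives have a fitted effect of over 55% in size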
#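 Read-out is CellTiter-Glo luminescence after 10 minutes at room temperature, following 48 hours' compound treatment of HT-1080-NT cells (750 cells/well, RPMI, 5% FBS, 37 degrees C).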
# HT1080 IDH1KD tx = kills HT-1080 cells with IDH1 knockdown. HT-1080 IDH1 knockdown viability, ATP luminescence, 48 h. Potency, µM (doses to about 46.1 µM), inactives show at the highest dose activity, negative = toxicity, actives largely listed as cytotoxic. 360,000 tested, 2% active. AID 686971;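 note: 0% = DMSO wells and -100% = cell-free medium wells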
#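 Using the IDH1-knockdown HT-1080 line run in the same batch and compound series as the NT line, viability after 48 h at 37 °C was determined by CellTiter-Glo luminescence and expressed as % activity.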
# * = called active by the depositor; i = inactive; ? = inconclusive; nt = no result shown. Calls come from the whole dose curve; as a rule, active = well fitted curve in the direction sought with a large enough effect; inconclusive = small, poorly fitted or top-dose-only effect, or another doubt; inactive = no such curve, though single readings can be large; an effect the other way counts as inactive or inconclusive. Potency is the fitted concentration of half-maximal effect.
SMILES,MCF10A rereplic,KB-3-1 tox,SW480 rereplic,KB-V1 cytotox,HT1080-NT tox,HT1080 IDH1KD tx
O=C(NCC1CCCO1)C(c1cccs1)N(Cc1ccccc1Cl)C(=O)c1ccc(-c2ccccc2)[nH]1 (stereo not drawn),?,i,?,4.1µM*,-19%,?
COc1cccc(CNC(=O)NCc2noc3ccc(C)cc23)c1,nt,i,nt,i,nt,nt
O=C(N/N=C/c1cc([N+](=O)[O-])ccc1O)c1cccc2cc[nH]c12,?,?,7.3µM*,i,?,9.2µM*
CCCC1=C(C(=O)OCC)C(c2ccc(N(C)C)cc2)n2ncnc2N1 (stereo not drawn),5%,?,-4%,18µM*,-14%,-23%
Cc1ccc(N2CCN(c3ccc(NCc4nc5ccccc5n4C)cc3)CC2)cc1,?,i,18%,4.6µM*,0%,-5%
CCOc1cc(CNn2cn[nH]c2=S)cc(Cl)c1OCc1ccccc1F,27%,i,?,16µM*,-7%,-4%
COc1cc2ccc(=O)oc2c(O)c1OCC=C(C)C,-10%,i,2.1µM*,i,-28%,?
CCCCCCC(=O)N(O)C1CC(=O)N(c2ccc(F)cc2)C1=O (stereo not drawn),?,i,26%,i,16µM*,?
COc1cc(/C=C(/C#N)c2nc(-c3cc4ccccc4oc3=O)cs2)ccc1O,nt,i,nt,i,nt,nt
COc1ccc(-c2c[n+]3c(n2-c2ccc(C)cc2)CCCCC3)cc1,-3%,1.8µM*,11%,?,?,?
O=c1nc(N/N=C/c2ccccn2)cn[nH]1,17%,?,?,i,?,?
CC1CCN(c2nn3c(=O)c(C(=O)NCCc4ccccc4)cnc3s2)CC1,nt,i,nt,i,nt,nt
CCCn1nc(NC(=O)C2CCCO2)c2cc3cccc(C)c3nc21 (stereo not drawn),?,i,2.1µM*,i,-3%,-3%
COc1cc(CNc2ccc(N3CCCC3)cc2)cc(Cl)c1OC,23µM*,12µM*,?,?,16µM*,?
C[C@]12c3[nH]c4ccc(Cl)cc4c3CCN1C(=O)[C@@H](CC(=O)NCC13CC4CC(CC(C4)C1)C3)C[C@@H]2C(=O)N1CCOCC1,?,?,?,?,23µM*,?
C/C(=N\NC(=S)NC1CCCCC1)c1ccc(O)cc1,5%,16µM*,0%,?,-19%,-8%
CCOc1ccc(NC(=O)CCn2cccn2)cc1,nt,i,nt,i,nt,nt
CCc1ccc(CNC(=O)c2ccc3c(c2)c(C)c(C)n3Cc2ccccc2)cc1,nt,i,nt,i,nt,nt
COc1ccccc1CNc1ccc(-c2nc(-c3cccnc3)no2)cc1[N+](=O)[O-],nt,i,nt,i,nt,nt
O=C(c1cc(COc2ccc3ncccc3c2)on1)N1CCCCCC1,9%,?,?,i,3.7µM*,?
COc1ccc(CCNC(=O)CCCn2c(=O)c3ccccc3n(CC(=O)Nc3ccc(C)cc3Cl)c2=O)cc1OC,nt,i,nt,i,nt,nt
COc1cc(OC)nc(-n2ncc(Br)c(Br)c2=O)n1,4.6µM*,6.5µM*,7%,?,1.6µM*,1.6µM*
O=C(NCc1ccccc1)C(=O)NCC1COc2ccccc2O1 (stereo not drawn),12µM*,i,?,5.2µM*,16µM*,10µM*
CCCCC1CC2=C(C(=O)OC(C)(C)O2)C(c2cccc3ccccc23)O1 (stereo not drawn),nt,i,nt,i,?,?
CNc1nc(SCc2ccc(C)cc2)nc2c1CCCC2,15µM*,i,-1%,i,?,?
